Screen size: about 360,000 compounds; about 2,600 (0.72%) were called active. About 5% were inconclusive and are not listed. Only a selection was taken, and actives are over-represented in it overall. Unmarked numbers belong to inactive results. The call rests on the fitted dose curve; in most records, active means well fitted inhibition curve with a large enough effect; inconclusive means small, poorly fitted or top-dose-only effect; inactive means no such curve, though single readings can be large or run the other way.
assay: Primary qHTS for Inhibitors of ATXN expression; conditions: HEK-293 ATXN2-luciferase reporter, luminescence, 24 h; series mostly up to 57 µM; activity change, negative = inhibition: at the top concentration; further: nearly all actives have a fitted effect of over 55% in size
Summary of the method: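 qHTS (up to 57 uM final) was run with 24 h compound exposure of reporter cells at 37 °C. Each well was multiplexed: SteadyGlo luminescence measured ATXN2-luciferase expression after a fluorogenic Gly-Phe-AFC viability readout (25 uM final).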
On the % scale 0 is the no-effect control and ±100 the full control effect; potency means the concentration at half of the fitted maximal effect.

Compound	activity change, negative = inhibition	Potency
CCCN1CCN(CCCNC(=O)Cn2nc(CC)n3c(cc4occc43)c2=O)CC1	32.1%	–
Cc1cc(Br)cn2c(Cc3cccc(F)c3)c(-c3cccc(Br)c3)nc12	0%	–
CC(=O)Nc1ccc(Nc2c3ccccc3nc3ccccc23)cc1	–	2.51 µM (active)
NC(=O)C1(Nc2ccccc2Cl)CCCC1	-7.8%	–
Cc1ccc(OCCn2c(CNc3ccccc3C)nc3ccccc32)cc1	-14.1%	–
O=C(NCCCn1ccnc1)c1ccccc1F	-4.04%	–
COC(=O)c1sc(NC(=O)c2ccc(OC)cc2OC)nc1C	–	2.24 µM (active)
CCOc1ccc(OCC)c(NC(=O)c2c(C)nn(-c3ccccc3)c2-n2cccc2)c1	31.2%	–
CO/N=C(/C(=O)N[C@@H]1C(=O)N2C(C(=O)O)=C(Cn3nnc(C)n3)CS[C@H]12)c1csc(N)n1	2.99%	–
CCCOc1ccc(C(=O)C(CCC(CNCC)C(=O)c2ccc(OCCC)cc2)CNCC)cc1 (configuration not stated)	–	17.8 µM (active)
CCOC(=O)c1ccc(NC(=O)CC2C(=O)N(c3ccccc3)C(=O)N2Cc2cccs2)cc1 (configuration not stated)	-1.7%	–
CON=C(C(=O)N[C@@H]1C(=O)N2C(C(=O)OCOC(=O)C(C)(C)C)=C(C=Cc3scnc3C)CS[C@H]12)c1csc(N)n1	6.17%	–
COc1cc(/C=C/C(N)=O)cc(OC)c1OC	17.2%	–
O=C(N/N=C/c1ccccc1O)/C(=C/c1ccccc1)CCO	–	3.55 µM (active)
COc1ccc(-n2nc3c(N4CCC(C(=O)NCc5ccccc5)CC4)nnc(C)c3c2C)cc1	-22.4%	–
CCCOc1ccc(/C=N/NC(=O)C2CC2)c(OCCC)c1	-0.187%	–
O=C(CCl)N(Cc1cccc([N+](=O)[O-])c1)c1cccc(Cl)c1	–	2.38 µM (active)
Cc1cc2ccccc2n1CCNC(=O)c1ccc(F)cc1	5.13%	–
CC(C)(C)c1nc(-c2cccc(NS(=O)(=O)c3c(F)cccc3F)c2F)c(-c2ccnc(N)n2)s1	-14.8%	–

Compound	activity change, negative = inhibition	Potency
CCCOc1cccc(C(=O)Nc2cccc(NC(=O)c3ccc(C(C)(C)C)cc3)c2)c1	31.1%	–
CCN(CCCNC(=O)CSc1cc(=O)n(C)c2cc(Cl)ccc12)c1cccc(C)c1	0.149%	–
COc1ccc(-c2nc(Cn3c(=O)cc(C)c4c(C)nn(-c5ccccc5)c43)c(C)o2)c(OC)c1	7.3%	–
Cc1ccccc1-n1c(=O)c2ccccc2n(Cc2ccc(F)cc2)c1=O	-10.8%	–
Cc1cc(C)cc(NS(=O)(=O)c2cc3c(cc2C)NC(=O)CO3)c1	-22.7%	–
COc1cccc(NC(=O)Cn2c(=O)cc(C)c3c(C)nn(-c4cccc(F)c4)c32)c1	10.1%	–
c1ccc2c(c1)C(=NC1CCCCC1)NC2=NC1CCCCC1	–	28.2 µM (active)
COc1ccc(CN2C(=O)CC(Cc3ccc(C)cc3)C2=O)cc1OC (configuration not stated)	4.42%	–
CCOc1cccc2c1N[C@@H](c1ccc(C(=O)O)cc1)[C@H]1CC=C[C@@H]21	-5.41%	–
CCCCNC(=O)C1CCCN(c2nnc(C)c3c(C)n(-c4ccc(Cl)cc4)nc23)C1 (configuration not stated)	-7.69%	–
COc1ccc(S(=O)(=O)NCCSc2nnnn2-c2ccccc2)cc1	-23.7%	–
CCOc1ccc(CCNC(=O)c2cc3c(=O)n(C)c4ccccc4c3n2C)cc1	-18.4%	–
COc1ccc(/C=C2\SC(=O)N(CCC(=O)NCCCn3ccnc3)C2=O)cc1	19.2%	–
CC(=O)c1ccc(-c2cnc3c(NC=O)cc(-c4cccc(NS(C)(=O)=O)c4)cn23)cc1	-15%	–
CN1CCC[C@@H]1CCO[C@](C)(c1ccccc1)c1ccc(Cl)cc1	–	25.1 µM (active)
CC(C)C[C@H]1CNC(=S)N1C[C@H]1CCCN1C[C@H](Cc1ccc(O)cc1)N1C[C@H](Cc2ccc(O)cc2)N(CC2CCCCC2)C1=S	–	28.2 µM (active)
CCC1=Nc2cc(C(=O)NCCCOC(C)C)ccc2Sc2ccc(C)cc21	-5.7%	–
C=CCn1c(COc2cccc3cccnc23)nnc1SCC(=O)OC	9.7%	–
COc1ccc(-c2noc(CSc3nnc(-c4ccccc4)n3-c3ccc(F)cc3)n2)c(OC)c1	-11.7%	–

Compound	activity change, negative = inhibition	Potency
COc1cccc(-c2nc(S(=O)(=O)c3ccc(C)cc3)c(NCc3ccccc3)o2)c1	10.1%	–
COc1ccc(C(CCNCc2ccccc2F)c2ccc(F)cc2)cc1 (configuration not stated)	-16.3%	–
CCOC(=O)c1ccc(NC(=O)CCn2cnnn2)cc1	10.7%	–
CCOc1ccc(-c2nonc2NC(=O)c2oc3ccc(C)cc3c2C)cc1OCC	9.19%	–
CCc1ccc2c(c1)NC(=O)C2(C)Cc1ccc(OC(F)(F)F)cc1 (configuration not stated)	–	25.1 µM (active)
CCNC(=O)c1cc2n(n1)CCCN(Cc1ccc(C)cc1)C2=O	-4.43%	–
CC1=NNC(=O)C1CCC(=O)N/N=C(\C)c1ccc(Cl)cc1 (configuration not stated)	1.5%	–
CC1(C(=O)NCc2ccco2)Cc2c(-c3ccc4c(c3)OCO4)ccnc2O1 (configuration not stated)	-16%	–
O=C(NCCc1ccccc1)C(=O)NCC(c1ccco1)S(=O)(=O)c1ccccc1 (configuration not stated)	4.42%	–
Cc1cc2c(cc1C)C(c1cccc(OC(C)C)c1)CC(=O)N2 (configuration not stated)	-8.01%	–
CCCCC[C@H](C)N1C[C@@H](COCc2ccccc2)Oc2cc(N3CCC[C@@H]3CO)ccc2S1(=O)=O	-22.8%	–
O=c1cc(CSc2ncn[nH]2)[nH]c2ccc(F)cc12	16%	–
CC(=O)N1CCCc2cc(S(=O)(=O)CCC(=O)N3CCN(c4ccccc4)CC3)ccc21	-7.04%	–
CCC(=O)N(CCc1ccccc1)Cc1cc2cc(C)ccc2[nH]c1=O	5.99%	–
CCOC(=O)/C(=C\c1ccc([N+](=O)[O-])cc1)C(=O)c1cc(C(C)=O)c(Nc2ccccc2)s1	–	8.91 µM (active)
O=C(NCC12CC3CC(CC(C3)C1)C2)c1cc2nc(-c3ccccc3)cc(C(F)(F)F)n2n1	12.1%	–
CCS(=O)(=O)N1CCc2cc(C(=O)NCc3ccc(OC)cc3)ccc21	11.1%	–
CC(C)CC(=O)NCC(c1ccc2c(c1)OCO2)N1CCN(c2ccc(F)cc2)CC1 (configuration not stated)	-12.6%	–
O=[N+]([O-])c1ccccc1/C=C/CN1CCC(O)CC1	-12.1%	–

Source: PubChem BioAssay AID1745845 (National Center for Advancing Translational Sciences (NCATS), 2022)
